# About 83,000 compounds went through this panel and 20% of them were active in at least one assay; those are over-represented in the sample as a whole.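 48-hour exposure, single concentration, 96-well plates; percent growth endpoint where 0 means no net growth. Active: below 10.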 Values without a mark were called inactive. Activity calls are given as the source filed them.
# System: MDA-MB-468 breast
# Test: NCI-60 one-dose screen, 48 h (100 = growth as untreated, 0 = no growth, -100 = all killed)
# Details: 10 µM unless noted
row,SMILES,growth
1,CCO/C=C1\SC(=S)N(c2cccc(C)c2)C1=O,102%
2,Cc1cccc[n+]1CCC[n+]1ccccc1C,103%
3,O=S(=O)(NCCNc1nccc(-n2cnc3ccccc32)n1)c1ccc(Br)cc1,84%
4,c1ccc(/C(=N\N=C(/c2ccccc2)c2cccs2)c2cccs2)cc1,105%
5,CC(C)(C)CC(C)(C)NCc1cc(C(C)(C)C)cc(CNC(C)(C)CC(C)(C)C)c1O,36.2%
6,COc1cc([C@@H]2c3cc4c(cc3[C@H](O)[C@H]3COC(=O)[C@H]23)OCO4)cc(OC)c1OC,-17.5% (active)
7,NCCCNc1nc2ccccc2c2c(=O)c3cc(F)cc(F)c3sc12,70.3%
8,CCOC(=O)Nc1ccc2c(c1)/C(=N\NC(=S)NC)c1ccccc1-2,86.8%
9,N#Cc1cc2[nH]c3ccc(OC(F)(F)F)cc3c2oc1=O,95.2%
10,Nc1c(C(=O)Nc2ccccn2)sc2nc3c(cc12)C(O)CCC3 (stereo not given),15%
11,COc1ccc(C(=O)C2C(C#N)C(C#N)C3C=Cc4ccccc4N32)cc1 (stereo not given),16.5%
12,CC(=O)NC(O)C(Cl)Cl (stereo not given),106%
13,COc1c(C(NC(=O)c2ccccc2)c2sccc2C)cc(Cl)c2cccnc12 (stereo not given),102%
14,CCCCCCCCCCCCOC(=N)N(C)C,104%
15,CCN(CC)CCC(CNc1c(C)cnc2cc(Cl)ccc12)c1ccc(Cl)c(Cl)c1 (stereo not given),18.5%
16,CCc1cccc2c3c(sc12)C(c1ccc(OC)cc1)C(C#N)=C(/N=C/c1ccc(Cl)cc1)O3 (stereo not given),-6.83% (active)
17,C(=C\c1nc2ccccc2[nH]1)/c1nc2ccccc2[nH]1,106%
18,CC(C)(C)c1ccc(O)c(-c2ccccc2)c1,140%
19,CC1=NN(C(=O)c2nn(-c3ccc(Cl)cc3)cc2O)C(=O)C1,54.6%
20,O=S(=O)(Nc1ccc(-n2cnc3cc(-c4ccc(O)cc4)ccc32)cc1)c1ccccc1,100%

row,SMILES,growth
1,COc1ccc(-c2nc3ncccn3c2-c2nc3ccc(Br)cc3[nH]2)cc1,75.6%
2,O=S(=O)(NCCCNc1nccc(-c2c(-c3cccc(F)c3)nc3sccn23)n1)c1cccc(F)c1,33%
3,Cc1cc(C)cc(CCCCCCCCCCCCCCCCCC(=O)O)c1,106%
4,CCN1CCN(c2cc(C(=O)Nc3nc4ccc(Oc5ccnc(C(=O)NC)c5)cc4s3)cc(C(F)(F)F)c2)CC1,43.3%
5,O=C(Nc1cc(Nc2ncccc2-c2ncnc3nc[nH]c23)ccc1F)c1cc(C(F)(F)F)cc(C(F)(F)F)c1,-24.9% (active)
6,COc1ccc(C2C(C#N)=C(N)Oc3c2sc2c(Br)cccc32)cc1 (stereo not given),3.82% (active)
7,CCc1ccc(CCC(=O)Nc2ncc(Cc3cc(Cl)ccc3Cl)s2)o1,-23% (active)
8,CC(C)C(C#N)(C(C)C)C(C)C,109%
9,Cc1ccccc1C1CC(=O)c2ccccc2C1C (stereo not given),83%
10,O=S1(=O)c2ccccc2Oc2ccccc21,96.4%
11,Nc1nc(N)c(NC(=O)CNc2ccc(C(=O)O)cc2)c(N)n1,98.6%
12,O=c1c2ccccc2nc(COc2ccccc2)n1NS(=O)(=O)c1ccc(Cl)cc1,40.4%
13,CC1(C)C2CCC(O)(C(=O)O)C1C2 (stereo not given),106%
14,CC(C)[C@H]1COC(=O)N1[C@@H]1C(=O)N([C@@H](CCC(=O)N2CCN(C3CCCC3)CC2)C(=O)N[C@@H]2CCCc3ccccc32)[C@@H]1/C=C/c1cccc(Cl)c1,-11.4% (active)
15,CNC(=O)c1cncc(Cn2nc(C)c(NC(=O)c3ccc(COc4ccc(C(F)(F)F)cc4C)cc3)c2C)c1,10.7%
16,O=C(N=Nc1c(O)[nH]c2ccc(Br)cc12)c1cc(-c2ccccc2)on1,109%
17,Cc1ccc(C(=O)Cc2ccccc2)c(O)c1,117%
18,COC(=O)[C@@H](Cc1c[nH]c2ccccc12)NC[C@@H](O)CN1C(=O)/C(=C\c2cc(OC)c(OC)c(OC)c2)c2ccccc21,37.9%
19,CC(Cl)(CCl)CS(=O)(=O)c1ccc(Cl)cc1 (stereo not given),104%
20,CCOC(=O)c1cnn2c(-c3ccc(Cl)cc3)nc(NCc3ccccc3)nc12,84.8%
